In PubChem BioAssay AID493083 (Broad Institute, 2011):
The campaign covered roughly 2,400 compounds. About 95 (4%) were called active. Inconclusive results (about 3%) are left out.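 Rule for the calls: active = compounds lowering signal whose fitted AC50 is at most ten times the top tested dose; inconclusive = flat fit with moderate inhibition, or poor curve fit; inactive = the rest.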 A selection follows. Entries with a potency or affinity are not part of this list.

assay: decrease of heat-induced HSF-1 GFP reporter, dose response, NIH3T3 R4 cells, GFP/RFP, cherry-pick, set 3 (AID 493083); conditions: NIH3T3 R4 HSF-1 GFP reporter, heat shock, 48 h; series mostly up to 19.5 µM

outcome, inactive:
NS(=O)(=O)c1ccc(CCNC(=O)c2ccc(C#CC3(O)CCCCC3)cc2)cc1
COc1cccc(/C=N/NC(=O)c2cnccn2)c1
CC1CCN(CC(=O)c2cccs2)CC1
N/C(=N\OC(=O)Cc1ccccc1[N+](=O)[O-])c1cccnc1
COc1cc(NS(=O)(=O)c2ccc(C)cc2)c2ncccc2c1
Cc1ccc(S(=O)(=O)c2ccc(Oc3ccccc3)cc2)cc1
O=C(Cc1ccc(O)cc1)NC1CCCCCC1
Fc1ccc(-c2nc3c(-c4ccc(Cl)cc4)cnn3cc2CCN2CCOCC2)cc1
COc1ccc(-n2cc([N+](=O)[O-])c(=O)c3ccc(Cl)cc32)cc1
O=[N+]([O-])c1ccc(O)c(C=Nc2ccc3oc(Cc4ccc(Cl)cc4)nc3c2)c1
CC(=O)c1ccc(OCC(O)CN2CCN(Cc3ccc4c(c3)OCO4)CC2)cc1 (configuration not stated)
COc1ccc(C(=O)NC(=S)NNC(=O)c2ccco2)cc1
CNC(=S)N(CCc1c(C)[nH]c2ccc(C)cc12)Cc1cc(OC)c(OC)c(OC)c1
CC1CCC2(CC1)N=C(N)Nc1nc3ccccc3n12 (configuration not stated)
COc1ccc(C(=O)NNC(=O)c2ccccn2)cc1
COc1ccc(OC)c(-c2cc(C(=O)N/N=C/c3cc(OC)c(OC)cc3OC)c3ccccc3n2)c1
CC(C)Nc1nnc(Sc2ccc(Cl)cc2[N+](=O)[O-])s1
Cc1ccc2nc(CSc3nc(C)ccc3C#N)[nH]c2c1
CC(/C=C/c1ccc2c(c1)OCO2)=N/NC(=O)c1ccncc1
COCCN(C(=S)Nc1c(C)cccc1C)C(C)c1cccnc1 (configuration not stated)
COCCCn1c(-c2ccco2)nc2ccccc2c1=O
N#Cc1c(N)n(-c2ccccc2N)c2nc3ccccc3nc12
COc1ccccc1C(=O)NCC(=O)N/N=C/c1ccc2c(c1)OCO2
NS(=O)(=O)c1ccc(NC2=CC(=O)C(=O)c3ccccc32)cc1
CN(Cc1nc(-c2ccccc2)no1)C(=O)c1ccc2c(c1)OCO2
COc1cccc(-c2c(NC(C)=O)n(C)c3ccccc3c2=O)c1
COc1ccc(NC(=O)c2cc(CN3C(=O)c4ccccc4C3=O)ccc2OC)cn1
COc1ccc(/C=N/NC(=O)c2cc(-c3cccn3C)n[nH]2)cc1OC
C=CCn1c(CCCNC(=O)C(C)(C)C)nc2ccccc21
Cc1ccc(NC(=S)NC2CC3CCC(C2)N3Cc2ccco2)cc1C (configuration not stated)
COc1ccc(N2CCN(C(=O)c3ccc(NS(=O)(=O)c4ccccc4)cc3)CC2)cc1
COC(=O)c1cc2ccsc2n1Cc1nc(-c2ccc(Cl)cc2)oc1C
COc1ccccc1/C=C/CN1CCC(Oc2cc(C(=O)NC3CC3)ccc2OC)CC1
CC(NO)/C(=N\O)c1cccs1 (configuration not stated)
COC(=O)C1=C(C(=O)OC)[C@@H]2N(C)c3ccccc3[C@@]23C[C@@H](C(=O)OC)N(C(=O)CC(C)C)C3=N1
CCN1CCN(CCNC(=O)CCCCCn2c(=O)[nH]c3cc(C(=O)OC)ccc3c2=O)CC1
O=C(COC(=O)c1ccccc1SCC(=O)N1CCCC1)NC1CCS(=O)(=O)C1 (configuration not stated)
Cc1ccc(S(=O)(=O)N2CCCC(C(=O)NCCc3ccc4c(c3)OCO4)C2)cc1 (configuration not stated)
FC(F)Oc1ccc(NC(=S)NNc2ccnc3cc(Cl)ccc23)cc1
Cc1ccc(-n2ncc(Br)c(Br)c2=O)cc1
CCc1ccc(C(=O)Cn2ncc(Cl)c(Cl)c2=O)cc1
CCCCCn1c(SCC(=O)CC(=O)OCC)nc2cc(C(=O)N3CCC(C(N)=O)CC3)ccc2c1=O
CC(=O)Nc1cc[n+](C(C)C(=O)c2ccccc2)cc1 (configuration not stated)
COc1cccc(-n2ccnc2SCC(=O)Nc2ccccc2F)c1
O=C(CCc1ccccc1)Nc1cccc([N+](=O)[O-])c1
O=C(NN=C1CCCCCCCCCCC1)c1ccccc1F
COc1ccc(-n2nc(C(=O)NCC(=O)NCc3ccccc3OC)c3ccccc3c2=O)c(OC)c1
O=C(NC1CCCCC1)C(c1ccco1)N(C(=O)c1csnn1)c1ccc(Cl)cc1 (configuration not stated)
CCC(C)NC(=O)C1(C)CCC(=O)N1Cc1ccccc1OC (configuration not stated)
O=C(O)CSc1nc(-c2ccccc2)nc2c1oc1ccccc12
CNC(=O)c1ccsc1NC(=O)c1ccc(Cl)s1
Cc1ccc(OCC(=O)NCCNC(=O)c2ccco2)cc1C
CCCCn1c(SCC(=O)NCc2ccco2)nc2c(sc3ccccc32)c1=O
O=C(CCl)N1N=C(c2cccs2)CC1c1ccco1 (configuration not stated)
COc1ccc(C2=NN(S(C)(=O)=O)C(c3cccs3)C2)cc1OC (configuration not stated)
COc1c([N+](=O)[O-])c(=O)oc2ccccc12
Cn1c(=O)c2ccccc2n(Cc2ccccc2Cl)c1=O
C/C(=N\NC(=O)c1nnn(-c2nonc2N)c1C(C)C)c1ccncc1
COc1ccc(/C=N/NC(=O)Nc2cccc3nsnc23)cc1OC
COc1ccc(CNC(C)CCc2ccccc2)cc1 (configuration not stated)
CCOc1ccc(NC(=O)CN(C)C(=O)c2ccc(N3CCCC3)c([N+](=O)[O-])c2)cc1OCC
COc1cccc(N2CCN(C(=S)Nc3cc(C)cc(C)c3)CC2)c1
CC(CCCC(C)(C)O)NC(=O)c1ccc2oc(CCc3ccccc3)nc2c1 (configuration not stated)
COc1ccc(NC(=O)CCc2nnc3ccc(N4CCC(C)CC4)nn23)cc1OC
O=C(O)c1cccc(NC(=S)N/N=C/c2cccnc2)c1
CCc1cccc2c(C(=O)COC(=O)c3ccc([N+](=O)[O-])s3)c[nH]c12
CNC(=S)N/N=C/c1ccc(-c2cccc(C(=O)O)c2)o1
CCOc1ccc(NC(=O)CCCNC(=O)Cn2cnc3sc(C)c(C)c3c2=O)cc1
CCC(=O)n1nc(-c2cccnc2)nc1NCc1cccs1
COc1ccc(N=Cc2c(O)ccc3ccccc23)cc1
O=C1CCCN1CCC1CCN(C(=O)Nc2ccccc2)CC1
CC(C)CCNC(=O)c1ccc2c(SCC(=O)O)c3c(nc2c1)CCC3
COc1ccc(OC)c(NC(=O)C2CCCN(S(=O)(=O)c3c(C)nn(C)c3C)C2)c1 (configuration not stated)
O=C(NCc1ccncc1)C(=O)Nc1nc(C23CC4CC(CC(C4)C2)C3)cs1
Cc1cccc(C)c1NC(=O)c1cccnc1
COc1ccc(C)c2sc(NC(=O)C3=COCCO3)nc12
Cc1ccc(N2C(=O)N(CC(=O)NC(N)=O)C(=O)C2C)cc1 (configuration not stated)
COc1cccc(Nc2ccc(C(=O)O)cc2N)c1
Cn1c(=O)c2c(ncn2CC(=O)Nc2cccc(S(=O)(=O)Nc3ccccc3F)c2)n(C)c1=O
C/C(=N\NC(=O)c1c(C)nc2ccccn12)c1ccc(C(C)(C)C)cc1
CCOC(=O)c1c(C)[nH]c(C)c1S(=O)(=O)NCCc1cccs1
CCOC(=O)c1c(N2CCCCC2)c2ccccc2[nH]c1=O
CC(C)(C)c1ccc(/C=N/N2C(=O)CSC2=S)cc1
O=C(NCCN1CCCCC1)Nc1ccccc1Cl
NNC(=S)Nc1ccccc1Cl
CC(C)C(=O)Nc1cccc(-c2nc3ncccc3o2)c1
CC(=O)Nc1nn(C)c2nc(C)cc(C)c12
Cc1cc(C)c(NC(=O)Nc2ccc3c(c2)OCO3)c(C)c1
O=C(/C(=C(\[O-])c1ccccc1)[n+]1ccc2ccccc2c1)c1ccc([N+](=O)[O-])cc1
CCOC(=O)c1sc(NC(=O)Nc2ccccc2F)nc1C
CCOC(=O)Cc1cnc(NC(=O)c2ccccc2)s1
N#Cc1cccc(C#N)c1Oc1ccc(S(=O)(=O)Nc2ccc(Cl)cc2)cc1
CCOC(=O)CCCNS(=O)(=O)c1c(C)ccc2nsnc12
COc1ccc(-n2c(C)c(C(C)=O)c(C(C)=O)c2C)cc1
COc1ccc(/C=C/C(=O)NC(=S)NCCc2ccc(OC)c(OC)c2)cc1
O=C(O)C1CCC(=O)N(C2CCCCC2)C1c1ccccc1Cl (configuration not stated)
O=C(CC1C(=O)NCCN1Cc1ccccc1F)NC1CCCCCC1 (configuration not stated)
Cc1nn(-c2ccccc2Cl)c(Cl)c1/C=N/Nc1nc2ccccc2s1
COc1ccccc1-c1nnc(SC2CCc3ccccc3NC2=O)s1 (configuration not stated)
N#CCCn1nnc(-c2ccccc2F)n1
Cc1ccccc1OCC(=O)Nc1ccc2c(c1)C(=O)N(CCC(=O)O)C2=O
O=[N+]([O-])c1ccc(Nc2ccc(F)cc2)cc1
COc1nnc(-c2ccc(C(=O)N3C[C@@H]4C[C@H](C3)c3cccc(=O)n3C4)cc2)c2ccccc12
COc1ccc(S(=O)(=O)N2CCCC2)cc1C(C)C
O=C(N1CCCCC1)N1CCN(S(=O)(=O)c2ccccc2)CC1
CCN(C1CCS(=O)(=O)C1)S(=O)(=O)c1cccs1 (configuration not stated)
Cc1ccnc(NC(=O)CS(=O)(=O)c2ccccc2)c1
Cc1c(Cl)cccc1NC(=O)CS(=O)(=O)c1ccccc1
Cc1ccccc1OCCC(=O)OCC(=O)N1c2ccccc2NC(=O)C1(C)C
Cc1c(-c2nc(-c3ccc(C(C)(C)C)cc3)no2)n(C)oc1=O
CCOC(=O)c1cnc2ccc(C(=O)OC)cc2c1NCCCN1CCOCC1
O=C(NCc1ccncc1)c1ccc(Cl)c(S(=O)(=O)N2CCOCC2)c1
